The text below walks through data of PubChem BioAssay (NCATS).

Structures are written as SMILES. A number with no mark means an inactive call. Inconclusive results are not listed. Activity calls are given as the source filed them. The call rests on the fitted dose curve; in most records, active means well fitted curve in the direction sought with a large enough effect; inconclusive means small, poorly fitted or top-dose-only effect, or another doubt; inactive means no such curve, though single readings can be large; an effect the other way counts as inactive or inconclusive.

Experiment [1] concerns Zika virus NS2B-NS3 protease (linked construct). The experiment can be described thus: Primary screen NINDS Rhodamine qHTS for Zika virus inhibitors (AID 1347160). Further: nearly all actives have a fitted effect of over 55% in size. A digest of the protocol: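 Percent inhibition, normalized to uninhibited and enzyme-free controls, is fitted to a 4-parameter Hill equation. Fluorescence change comes from a 15-min cleavage of 1.5 microM bis-peptide Rhodamine110 substrate by 25 nM linked NS2B-NS3 at room temperature.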

In experiment [2] the target is Calcium and integrin-binding protein 1 (Homo sapiens) (UniProt Q99828). The experiment can be described thus: Primary qHTS for Identification of Calcium Integrin Binding Protein 1 (CIB1) Competitor (AID 1508620).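 Further: GST tagged CIB1 binding a fluorescein labelled alphaIIb integrin peptide tracer; top concentration of the series differs between compounds; on the % scale 0 is the no-effect control and ±100 the full control effect.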 A digest of the protocol: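 CIB1-GST (1 uM final) and compound incubated 15 min at room temperature before adding FITC-alphaIIb peptide tracer (100 nM final). Competition for binding read by fluorescence polarization (ex 480, em 540) after another 15 min at room temperature.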

The nature of experiment [3]: Primary qHTS for inhibitors of nuclear receptor binding SET domain protein 2 (NSD2) in an isogenic RCH-ACV NSD2 p.E1099K mutant (9B) (AID 1645876). Further: nearly all actives have a fitted effect of over 70% in size. Further: potency means the concentration at half of the fitted maximal effect. On the technique in general: In qHTS, concentration-response curves come from the screen itself.
Experiment [4] has as its target Phospholipid hydroperoxide glutathione peroxidase GPX4 (Homo sapiens) (UniProt P36969). The experiment can be described thus: Primary qHTS Assay for Inhibitors of Recombinant Selenoprotein Glutathione Peroxidase 4 (GPX4) (AID 1845192). Further: nearly all actives have a fitted effect of over 65% in size. The method, boiled down: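 NADPH consumption, followed by fluorescence at 340/450 nm between 0 and 15 min, reports GPX4 activity via coupled glutathione reductase (100 nM). Enzyme 200 nM was pre-exposed to compound 30 min; 0.5 mM cumene hydroperoxide and 1 mM GSH served as substrates.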

The target in experiment [5] is Luciferin 4-monooxygenase (Photinus pyralis) (UniProt P08659). Briefly: Primary firefly luciferase (FLuc) qHTS assay for identification of artifact compounds. (AID 1845220). Further: nearly all actives have a fitted effect of over 60% in size. The settings on record: outcome: dose series up to 54.1 µM unless noted. A digest of the protocol:
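Compounds sat 15 min at room temperature with 10 uM luciferin and 10 uM ATP (pH 7.6 Tris acetate). Firefly luciferase (10 nM final) was then added, and luminescence was read 5 min later. Data normalized to no-enzyme and DMSO controls were Hill-fitted.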

In experiment [6] the test system is Nanoluciferase (engineered Oplophorus gracilirostris luciferase). The experiment can be described thus: Primary Nanoluciferase (NLuc) qHTS assay for identification of artifact compounds. (AID 1845222).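 Further: 0% = DMSO and -100% = no enzyme.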 A digest of the protocol: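 Luminescence from secreted NLuc (filtered, 1:55-diluted S16 cell medium) read 5 min after Nano-Glo substrate; compounds preincubated 15 min, RT. Hill fits of inhibition normalized to DMSO and no-enzyme.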

The subject of a further experiment is CRL-7250. Briefly: Cytotoxic Profiling of Annotated Libraries Using Quantitative High-Throughput Screening (AID 1296008). Further: nearly all actives have a fitted effect of over 60% in size. Further: potency means the concentration at half of the fitted maximal effect. On max response: on the % scale 0 is the no-effect control and ±100 the full control effect. The settings on record: Five cell lines viability, CellTiter-Glo ATP luminescence, 48-72 h; max response: active compounds read low. The method, boiled down: (§1)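 Cytotoxicity was measured as CellTiter-Glo ATP luminescence, read after 10 min at room temperature. Compound treatment of the cells lasted 48 or 72 hr at 37 degrees Celsius in a qHTS format.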
(Cellular ATP, detected with luciferase, serves as a proxy for viable cell number.)

The test system of another experiment is HEK293. Described as above. The settings on record: Five cell lines viability, CellTiter-Glo ATP luminescence, 48-72 h; max response: active compounds read low. A digest of the protocol:
as §1

In a further experiment the test system is NIH3T3. Described as above. The settings on record: Five cell lines viability, CellTiter-Glo ATP luminescence, 48-72 h; max response: active compounds read low. A digest of the protocol:
as §1

In another experiment the test system is C33A. Briefly: Primary qHTS to identify gynecologic anti-cancer compounds using libraries of approved drugs and bioactive compounds (AID 1345084). Further: nearly all actives have a fitted effect of over 55% in size. Further: potency means the concentration at half of the fitted maximal effect. The settings on record: Gynecologic cancer cell panel viability, ATPlite luminescence, 48 h; series mostly up to 57.5 µM. A digest of the protocol:
(§2)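 Cell viability after 48 h drug treatment, ATPlite luminescence readout; five doses.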

In a further experiment the test system is CASKI. Described as above. The settings on record: Gynecologic cancer cell panel viability, ATPlite luminescence, 48 h; series mostly up to 57.5 µM. A digest of the protocol: as §2
The next experiment relates to Es-2. The description is as above. The settings on record: Gynecologic cancer cell panel viability, ATPlite luminescence, 48 h; series mostly up to 57.5 µM. The method, boiled down: as §2
A further experiment relates to Hek293T. The description is as above. The settings on record: Gynecologic cancer cell panel viability, ATPlite luminescence, 48 h, control line for the selectivity index; series mostly up to 57.5 µM. The method, boiled down: as §2
The next experiment deals with JEG-3. The description is as above. The settings on record: Gynecologic cancer cell panel viability, ATPlite luminescence, 48 h; series mostly up to 57.5 µM. A digest of the protocol: as §2
For another experiment, the system named is OV90. The experiment is described as above. The settings on record: Gynecologic cancer cell panel viability, ATPlite luminescence, 48 h; series mostly up to 57.5 µM. A digest of the protocol:
as §2

The next experiment concerns PA-1. The description is as above. The settings on record: Gynecologic cancer cell panel viability, ATPlite luminescence, 48 h; series mostly up to 57.5 µM. A digest of the protocol:
as §2

The subject of the next experiment is Tov-21-G. The description is as above. The settings on record: Gynecologic cancer cell panel viability, ATPlite luminescence, 48 h; series mostly up to 57.5 µM. A digest of the protocol: as §2
The test system of a further experiment is Tov112D. The description is as above. The settings on record: Gynecologic cancer cell panel viability, ATPlite luminescence, 48 h; series mostly up to 57.5 µM. A digest of the protocol: as §2
Experiment [7] has as its target Glutathione peroxidase 1 (Homo sapiens) (UniProt P07203). Briefly: Primary qHTS Assay for Inhibitors of Recombinant Selenoprotein Glutathione Peroxidase 1 (GPX1) (AID 1845191). Further: nearly all actives have a fitted effect of over 65% in size. A digest of the protocol:
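10 nM GPX1 + cpd, 30 min RT; start w/ 1 mM GSH, 0.5 mM cumene hydroperoxide, 0.5 mM NADPH, 100 nM GR, 0.01% BSA; buffer 50 mM Tris-HCl pH 7.5, 2 mM EDTA, 150 mM NaCl; Fl 340/450, 0 & 15 min.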

For a further experiment, the system named is HaCat. The experiment can be described thus: Cytotoxic Profiling of Annotated Libraries Using Quantitative High-Throughput Screening (AID 1296008). Further: nearly all actives have a fitted effect of over 60% in size. Further: potency means the concentration at half of the fitted maximal effect. On max response: on the % scale 0 is the no-effect control and ±100 the full control effect. The settings on record: Five cell lines viability, CellTiter-Glo ATP luminescence, 48-72 h; max response: active compounds read low. A digest of the protocol:
as §1

Phospholipid hydroperoxide glutathione peroxidase GPX4 (Homo sapiens), sequence (P36969 whole entry, looked up): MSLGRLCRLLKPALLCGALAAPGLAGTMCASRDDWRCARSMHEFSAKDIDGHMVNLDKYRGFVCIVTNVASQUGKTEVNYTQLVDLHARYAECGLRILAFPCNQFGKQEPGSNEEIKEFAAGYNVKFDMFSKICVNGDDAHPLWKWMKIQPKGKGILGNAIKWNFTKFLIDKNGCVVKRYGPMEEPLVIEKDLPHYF
Glutathione peroxidase 1 (Homo sapiens), sequence (P07203 whole entry, looked up): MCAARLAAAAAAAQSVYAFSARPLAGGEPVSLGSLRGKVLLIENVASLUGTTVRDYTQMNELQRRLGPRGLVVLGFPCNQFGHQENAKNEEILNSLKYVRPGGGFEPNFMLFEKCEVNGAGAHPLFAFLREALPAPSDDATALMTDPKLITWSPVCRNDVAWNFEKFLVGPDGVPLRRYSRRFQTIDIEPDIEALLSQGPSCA
Calcium and integrin-binding protein 1 (Homo sapiens), sequence (Q99828 whole entry, looked up): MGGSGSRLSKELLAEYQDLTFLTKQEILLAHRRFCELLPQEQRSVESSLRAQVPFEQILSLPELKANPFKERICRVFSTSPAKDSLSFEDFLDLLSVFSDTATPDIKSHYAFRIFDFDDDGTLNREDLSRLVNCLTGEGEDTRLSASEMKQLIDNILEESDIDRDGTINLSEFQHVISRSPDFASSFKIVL

On to `CN1CCN(c2nc3ccccc3nc2Cl)CC1`, for which the Potency entry (in experiment [1]; in [2]; in experiment [3]; in [4]; in [6]; in the experiment on C33A) was “inactive” each time. Moreover, the Potency entry with CASKI, in the experiment on Es-2, in the experiment with Hek293T, with JEG-3, in the experiment with OV90 and with PA-1 was “inactive” throughout. Further, the Potency result in the experiment on Tov-21-G and in the experiment with Tov112D was “inactive” in each case. Further, the call (in experiment [5]; with HEK293; in the experiment on NIH3T3) was inactive. Also, in the experiment on CRL-7250, the max response is -8.1%.
Turning to `Cc1cccc(NC(=O)N[C@H]2CN(C)c3ccccc3C(c3ccccc3)=N2)c1`, the Potency entry (in [1]; in [2]; in experiment [7]; in experiment [4]; in the experiment on C33A; in the experiment on CASKI) was “inactive” each time. Further, the Potency entry in the experiment with Es-2, in the experiment on Hek293T, in the experiment on JEG-3, in the experiment on OV90, with PA-1 and with Tov-21-G was “inactive” throughout. For the same molecule, the Potency result in the experiment with Tov112D is “inactive”. For the same molecule, the outcome (in experiment [5]; in the experiment on HaCat) was inactive. Moreover, the max response in the experiment on CRL-7250 is -1.7%; in the experiment on HEK293, -2.16%; with NIH3T3, -5.29%.
In the case of `COCC(C(=O)OC1CC2CCC(C1)N2C)c1ccccc1` (configuration not stated), the Potency entry (in [1]; in [2]; in experiment [3]; in [4]; in experiment [6]; with C33A) was “inactive” throughout. Further, the Potency entry in the experiment with CASKI, in the experiment on Es-2, in the experiment on Hek293T, in the experiment with JEG-3, in the experiment on OV90 and in the experiment on PA-1 was “inactive” in each case. Further, the Potency entry in the experiment with Tov-21-G and in the experiment on Tov112D was “inactive” each time. In addition, the outcome (in experiment [5]; with HaCat) was inactive. The max response was -5.38% with CRL-7250, -0.619% in the experiment on HEK293 and 3.79% in the experiment on NIH3T3.
For the molecule `CCC1NC(=O)C2C(Cl)C(Cl)CN2C(=O)C(CC)NC(=O)CC(c2ccccc2)NC(=O)C(CO)NC1=O` (configuration not stated), the Potency result (in [2]; in experiment [7]; in [4]; in experiment [6]; in the experiment with C33A; in the experiment with CASKI) was “inactive” each time. For the same molecule, the Potency entry in the experiment with Es-2, in the experiment on Hek293T, in the experiment with JEG-3, with OV90, with PA-1 and in the experiment on Tov112D was “inactive” throughout. In addition, the outcome (in [5]; in the experiment with HaCat; in the experiment with NIH3T3) was inactive. In addition, the max response in the experiment on CRL-7250 was 2.35%; in the experiment on HEK293, -1.56%.
As to `Cc1ccccc1CN1CCC(N2CCC(n3c(=O)[nH]c4ccccc43)CC2)CC1`, the Potency entry in [1], in [2], in [3], in experiment [7], in [4] and in experiment [6] was “inactive” throughout. For the same molecule, the Potency entry in the experiment with CASKI, in the experiment with Es-2, in the experiment with JEG-3, in the experiment on PA-1, in the experiment on Tov-21-G and in the experiment on Tov112D was “inactive” in each case. In addition, the molecule was classed as inactive (in experiment [5]; in the experiment on NIH3T3). Besides, the Potency in the experiment with CRL-7250 was 7310 nM (active); in the experiment on HEK293, 6510 nM (active). Moreover, the max response in the experiment on HaCat is 0.939%.
As for `CC[C@@]1(O)C(=O)OCc2c1cc1n(c2=O)Cc2cc3c(OC)cccc3nc2-1`, the Potency result in experiment [1], in [2], in experiment [7], in experiment [4] and in experiment [6] was “inactive” each time. The Potency in [3] is 7.1 nM (active); in the experiment on CRL-7250, 5080 nM (active); in the experiment on HEK293, 50.8 nM (active); in the experiment on HaCat, 114 nM (active); in the experiment on C33A, 631 nM (active); in the experiment on Hek293T, 1580 nM (active). The Potency is 1120 nM (active) with OV90, 89.1 nM (active) in the experiment on PA-1, 5620 nM (active) in the experiment with Tov-21-G and 224 nM (active) in the experiment on Tov112D. For the same molecule, the result in experiment [5] was inactive.
Take `CN1C[C@@H]2CN(c3ccc(-c4ccccc4)nn3)C[C@@H]2C1`: the Potency result in experiment [1], in experiment [2], in experiment [3], in [7], in experiment [4] and in experiment [6] was “inactive” each time. The Potency result with C33A, in the experiment on Es-2, in the experiment on Hek293T, with JEG-3, with OV90 and in the experiment with PA-1 was “inactive” in each case. Also, the Potency entry with Tov-21-G and in the experiment with Tov112D was “inactive” throughout. For the same molecule, the molecule was classed as inactive (in experiment [5]; in the experiment with NIH3T3). The max response in the experiment on CRL-7250 is 2.36%; in the experiment with HEK293, -5.4%; in the experiment with HaCat, -2.1%.
`C=C1C[C@]2(O)[C@@]3(C)CCC(=O)C(C)(C)C3=C(O)C(=O)[C@@]2(C)[C@@H]2C(=O)O[C@@](C)(C(=O)OC)C(=O)[C@@]12C`: the Potency entry (in experiment [2]; in [3]; in [7]; in experiment [4]; in experiment [6]; in the experiment on C33A) was “inactive” each time. Besides, the Potency entry in the experiment with CASKI, with Es-2, in the experiment with Hek293T, in the experiment on JEG-3, with OV90 and with PA-1 was “inactive” each time. Also, the Potency result in the experiment with Tov-21-G and in the experiment on Tov112D was “inactive” each time. Also, the result (in experiment [5]; with HEK293) was inactive. Further, the max response was 2.22% with CRL-7250 and 1.84% in the experiment on NIH3T3.
For the molecule `N#CC(O[C@@H]1O[C@H](CO)[C@@H](O)[C@H](O)[C@H]1O)c1ccccc1` (some centres not stated), the Potency result in experiment [1], in experiment [2], in [3], in [7], in experiment [4] and in [6] was “inactive” each time. The Potency result in the experiment on C33A, in the experiment on CASKI, with Es-2, in the experiment with Hek293T, with JEG-3 and with OV90 was “inactive” in each case. The Potency result in the experiment with PA-1, with Tov-21-G and in the experiment with Tov112D was “inactive” throughout. The molecule was classed as inactive (in [5]; with CRL-7250). The max response with HEK293 is -8.76%; in the experiment with HaCat it was -12%; in the experiment with NIH3T3 it was 1.1%.
